# From the antibiotic and cytotoxicity screens of Wong et al. (2023)
# Among all 39,000 compounds or so, about 500 (1.3%) were called active. Shown is part of a subset that was picked to be rich in actives.
# System: S. aureus RN4220
# Test: growth inhibition call (relative growth <= 0.2)
# Conditions: 50 µM
row,SMILES,growth inhibition call
1,O=C(C[C@H]1CC[C@@H]2[C@H](COC[C@@H](O)CN2C(=O)Nc2ccc(C(F)(F)F)cc2)O1)NCc1ccncn1,inactive
2,C[C@H]1CN([C@@H](C)CO)C(=O)c2cc(C#CCN(C)C)cnc2O[C@@H]1CN(C)C(=O)Nc1cccc(F)c1,inactive
3,CCNC(=O)C[C@H]1C=C[C@H](NC(=O)C2CC2)[C@H](CO)O1,inactive
4,C[C@H](CO)N1C[C@H](C)[C@H](CN(C)Cc2ccc(-c3ccccc3)cc2)Oc2c(NS(=O)(=O)c3ccc(F)cc3)cccc2C1=O,inactive
5,O=C(CCCCC(=O)N/N=C/c1cc(I)cc(I)c1O)NO,active
6,Cc1c(N)nc([C@H](CC(N)=O)NC[C@H](N)C(N)=O)nc1C(=O)N[C@H](C(=O)N[C@H](C)[C@@H](O)[C@H](C)C(=O)N[C@H](C(=O)NCCc1nc(-c2nc(C(=O)NCCCNCCCCN)cs2)cs1)[C@@H](C)O)[C@@H](O[C@@H]1O[C@@H](CO)[C@@H](O)[C@H](O)[C@@H]1O[C@@H]1O[C@H](CO)[C@@H](O)[C@H](OC(N)=O)[C@@H]1O)c1c[nH]cn1,active
7,C[C@H](CO)N1C[C@H](C)[C@@H](CN(C)S(=O)(=O)c2ccc(F)cc2)Oc2c(NC(=O)c3ccncc3)cccc2C1=O,inactive
8,C[C@@H]1CCCCO[C@@H](CN(C)S(=O)(=O)c2ccc(Cl)cc2)[C@H](C)CN([C@H](C)CO)C(=O)c2cc(NS(=O)(=O)c3ccccc3)ccc2O1,inactive
9,C[C@@H]1CN([C@@H](C)CO)C(=O)c2cc(/C=C/c3ccccc3)cnc2O[C@@H]1CN(C)C(=O)C1CCOCC1,inactive
10,O=C(C[C@@H]1C[C@H]2c3cc(NS(=O)(=O)c4ccc(F)cc4)ccc3O[C@H]2[C@@H](CO)O1)NCc1ccc(Oc2ccccc2)cc1,inactive
11,COc1ccc(S(=O)(=O)N(C)C[C@@H]2Oc3c(NC(=O)C4CC4)cccc3C(=O)N([C@@H](C)CO)C[C@@H]2C)cc1,inactive
12,Cn1cnc(S(=O)(=O)N2C[C@@H](O)COC[C@H]3O[C@@H](CC(=O)NCc4ccc(F)cc4)CC[C@@H]32)c1,inactive
13,CC(=O)C1C(=O)C=C(C)OC1=O (stereo unspecified),inactive
14,C[C@@H]1CN([C@H](C)CO)S(=O)(=O)c2ccc(C#CC3CCCCC3)cc2O[C@@H]1CN(C)C(=O)Cc1ccncc1,inactive
15,O=C1NC2=C(C(=O)OC2)[C@H](c2ccccc2)N1,inactive
16,NS(=O)(=O)c1ccc(Cl)cc1[N+](=O)[O-],inactive
17,CCCC(=O)Nc1ccc2c(c1)OC[C@@H](C)N(C(=O)Cc1cccnc1)C[C@@H](C)[C@H](OC)CN(C)C2=O,inactive
18,COCCOC(=O)N1C(=O)[C@@]2(c3cc(C#CCC(C(=O)OC)C(=O)OC)ccc31)[C@H](c1ccc(OCCO)cc1)N1[C@H](c3ccccc3)[C@H](c3ccccc3)OC(=O)[C@H]1[C@@H]2C(=O)N1CCCCCCC1,inactive
19,COc1ccc(/C=C/CN2CCC(C(=O)N[C@@H](c3ccc(F)cc3)c3ccc4ccccc4n3)CC2)cc1,inactive

row,SMILES,growth inhibition call
1,COc1cccc(OC)c1C(=O)NCCCO,inactive
2,C[C@H](CO)N1C[C@H](C)[C@H](CN(C)S(C)(=O)=O)Oc2ccc(NC(=O)Cn3cnnn3)cc2C1=O,inactive
3,C[C@@H]1CN([C@H](C)CO)C(=O)Cc2cc(NS(=O)(=O)c3ccc(Cl)cc3)ccc2O[C@@H]1CN(C)S(C)(=O)=O,inactive
4,C[C@@H]1CN([C@@H](C)CO)C(=O)c2cc(NC(=O)Nc3ccc(C(F)(F)F)cc3)ccc2O[C@@H](C)CCCCO[C@H]1CN(C)Cc1ccc(C(=O)O)cc1,inactive
5,CC(=O)Oc1cccc(C)c1 [meta-CRESYL ACETATE],inactive
6,NCC[C@H](O)C(=O)N[C@@H]1C[C@H](N)[C@@H](O[C@H]2O[C@H](CN)[C@@H](O)[C@H](O)[C@H]2O)[C@H](O)[C@H]1O[C@H]1O[C@H](CO)[C@@H](O)[C@H](N)[C@H]1O,active
7,Cc1nn(C)c2c1[C@@H](c1ccc(C(F)(F)F)cc1)C(C#N)C(=N)O2 (stereo partly specified),inactive
8,C[C@H](CO)N1C[C@H](C)[C@@H](CN(C)Cc2ccc(C(F)(F)F)cc2)OCCCC[C@H](C)Oc2ccc(NC(=O)c3ccncc3)cc2C1=O,inactive
9,C[C@@H]1CN([C@H](C)CO)C(=O)c2cc(NS(=O)(=O)c3cccs3)ccc2O[C@@H](C)CCCCO[C@@H]1CN(C)S(=O)(=O)c1ccc(Cl)cc1,inactive
10,COc1ccc2[nH]c(=O)[nH]c(=O)c2c1,active
11,CC(=O)OC1(C(C)=O)CCC2C3CC(C)C4=CC(=O)CCC4(C)C3CCC21C (stereo unspecified),inactive
12,C[C@@H]1CCCCO[C@H](CN(C)S(=O)(=O)c2cn(C)cn2)[C@H](C)CN([C@H](C)CO)C(=O)c2cc(NS(=O)(=O)c3ccccc3)ccc2O1,inactive
13,CO[C@@H]1CN(C)C(=O)c2ccc(NS(=O)(=O)CC(F)(F)F)cc2OC[C@@H](C)N(C(=O)c2ccc3c(c2)OCO3)C[C@H]1C,inactive
14,Cc1noc(C)c1S(=O)(=O)Nc1ccc2c(c1)CC(=O)N([C@@H](C)CO)C[C@H](C)[C@H](CN(C)S(=O)(=O)c1cn(C)cn1)O2,inactive
15,CN(C)C1CCN(C(=O)c2cnc(-c3noc4cc(-c5ccccc5C(F)(F)F)ccc34)s2)CC1,active
16,COc1ccc(CC(N)C(=O)NC2C(CO)OC(n3cnc4c(N(C)C)ncnc43)C2O)cc1.Cl.Cl (stereo unspecified),inactive
17,C[C@H](CO)N1C[C@H](C)[C@H](CN(C)Cc2ccc(Cl)c(Cl)c2)Oc2ccc(NC(=O)Nc3ccc(F)cc3)cc2CC1=O,inactive
18,COc1ccc2c3c([nH]c2c1)[C@H](CO)N(C[C@]13CN(CC2CCCCC2)C1)C(=O)Nc1cccc(c1)F,active
19,NC(=O)NN=Cc1ccc([N+](=O)[O-])o1,active

row,SMILES,growth inhibition call
1,C[C@@H]1CN([C@@H](C)CO)C(=O)Cc2cc(NC(=O)c3ccncc3)ccc2O[C@H]1CN(C)S(=O)(=O)c1ccc(Cl)cc1,inactive
2,COCCOC(=O)N1C(=O)[C@@]2(c3cc(C#CC4=CCCCC4)ccc31)[C@H](C(=O)N1CCN(c3ncccn3)CC1)[C@H]1C(=O)O[C@H](c3ccccc3)[C@H](c3ccccc3)N1[C@@H]2c1ccc(OCCO)cc1,inactive
3,COc1ccc(NC(=O)N(C)C[C@H]2OCCCC[C@@H](C)Oc3ccc(NS(=O)(=O)c4ccc(OC)cc4)cc3C(=O)N([C@@H](C)CO)C[C@@H]2C)cc1,inactive
4,CC(C)CC#Cc1cnc2c(c1)C(=O)N([C@@H](C)CO)C[C@H](C)[C@@H](CN(C)C(=O)CCN1CCCCC1)O2,inactive
5,CCCNC(=O)N1C[C@@H](O)COC[C@H]2O[C@@H](CC(=O)N3CCN(C)CC3)CC[C@@H]21,inactive
6,COc1cccc(OC)c1C(=O)NC1C(=O)N2C1SC(C)(C)C2C(=O)[O-].[Na+] (stereo unspecified),active
7,COC1(NC(=O)C(C(=O)[O-])c2ccc(O)cc2)C(=O)N2C(C(=O)[O-])=C(CSc3nnnn3C)COC21.[Na+].[Na+] (stereo unspecified),active
8,C[C@@H](O[C@H]1OCCN(Cc2n[nH]nc2CN(C)C)[C@H]1c1ccc(F)cc1)c1cc(C(F)(F)F)cc(C(F)(F)F)c1,active
9,O=C(O)[C@@H]1C(=CCO)O[C@H]2CC(=O)N12,inactive
10,COc1cccc(NC(=O)C[C@H]2CC[C@@H]3[C@@H](COc4ccc(NC(=O)C5CCOCC5)cc4C(=O)N3C)O2)c1,inactive
11,O=C(C[C@H]1CC[C@H]2[C@@H](COC[C@H](O)CN2S(=O)(=O)c2ccccc2)O1)N1CCOCC1,inactive
12,COc1cc(C(C)=O)ccc1O,inactive
13,N#C[C@H](N)c1ccc(Cl)cc1,inactive
14,CC(C)=CCC[C@]1(C)[C@@H](CC=C(C)C)C[C@]2(CC=C(C)C)C(=O)C(CC=C(C)C)=C(O)[C@@]1(C(=O)C(C)C)C2=O,active
15,O=C1c2ccccc2C(=O)c2c(NCCNCCO)ccc(NCCNCCO)c21,inactive
16,C[C@@H]1CCCCO[C@H](CN(C)S(=O)(=O)c2ccccc2)[C@@H](C)CN([C@@H](C)CO)C(=O)c2cc(NC(=O)Nc3ccccc3)ccc2O1,inactive
17,C[C@@H]1CN([C@H](C)CO)C(=O)c2cc(NS(=O)(=O)c3ccccc3)ccc2O[C@H]1CN(C)S(=O)(=O)c1ccc(F)cc1,inactive
18,CC(=O)OCC1=C(C(=O)O)N2C(=O)[C@@H](NC(=O)CSc3ccncc3)[C@H]2SC1,active
